# From PubChem BioAssay (NCATS)
# Results filed as inconclusive are left out. Active and inactive are the calls of the source. Calls follow the shape of the dose curve; as a rule, active = well fitted inhibition curve with a large enough effect; inconclusive = small, poorly fitted or top-dose-only effect; inactive = flat fitted curve, though single readings scatter.
# Target: Calcium and integrin-binding protein 1 (Homo sapiens) (UniProt Q99828)
# Experiment: Primary qHTS for Identification of Calcium Integrin Binding Protein 1 (CIB1) Competitor (AID 1508620);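 also: GST tagged CIB1 binding a fluorescein labelled alphaIIb integrin peptide tracer; top concentration of the series differs between compounds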
# Conditions: CIB1-GST / FITC-alphaIIb peptide fluorescence polarization; series mostly up to 57.7 µM; activity change, negative = inhibition: at the top concentration
# Procedure, shortened: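 CIB1-GST (1 uM final) and compound incubated 15 min at room temperature before adding FITC-alphaIIb peptide tracer (100 nM final). Competition for binding read by fluorescence polarization (ex 480, em 540) after another 15 min at room temperature.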
# % is scaled to controls: 0 for no effect and ±100 for the full control effect.
# Sequence of Calcium and integrin-binding protein 1 (Homo sapiens) (Q99828 whole entry, looked up): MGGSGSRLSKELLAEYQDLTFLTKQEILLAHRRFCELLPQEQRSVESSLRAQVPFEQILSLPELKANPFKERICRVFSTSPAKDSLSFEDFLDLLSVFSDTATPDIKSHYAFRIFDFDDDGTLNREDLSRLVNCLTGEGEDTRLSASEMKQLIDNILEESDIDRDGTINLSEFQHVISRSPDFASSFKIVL
SMILES,"activity change, negative = inhibition",Potency
C1CCN2CC3C[C@@H](CN4CCCC[C@@H]34)[C@H]2C1,3.88% [at 114 µM] (inactive),
COc1cc(/C=C/C(=O)O[C@H]2[C@H](O)[C@@H](CO)O[C@@]2(CO)O[C@H]2O[C@H](COC(=O)c3ccc(O)cc3)[C@@H](O)[C@H](O)[C@H]2O)cc(OC)c1OC,5.12% [at 30.2 µM] (inactive),
CO[C@@]12CC3[C@@H]([C@@H](O)[C@@H](OC(C)=O)C4[C@](C)(COC(C)=O)CCC[C@]34C)[C@@H](C)C1=CC(=O)O2 (stereo partly drawn),4.13% (inactive),
O=c1c2ccccc2nc2n1CCC2O (stereo not drawn),4.63% [at 228 µM] (inactive),
CN1C(=O)c2ccccc2-n2c(nc3ccccc3c2=O)/C1=C/c1ccccc1,-0.856% (inactive),
CC(=O)OC[C@@]12[C@H](O)C[C@@H](C)[C@]3(C[C@@H](c4ccoc4)OC3=O)[C@H]1C[C@H](O)C[C@]21CO1,5.77% (inactive),
CC1(C)OC(=O)C(OCC2CC2)=C1c1ccc(S(C)(=O)=O)cc1,-2.36% [at 114 µM] (inactive),
COC(=O)C1=CO[C@@H](O[C@@H]2O[C@H](COC(=O)/C=C/c3cc(OC)c(O)c(OC)c3)[C@@H](O)[C@H](O)[C@H]2O)[C@@H]2C(CO)=CC[C@H]12,0.0968% [at 30.2 µM] (inactive),
CC(=O)OC1C(O)CC(O[C@@H]2O[C@H](CO)[C@@H](O)[C@H](O)[C@H]2O)C2CCC3C(=O)OC(c4ccoc4)CC3(C)C21 (stereo partly drawn),-6.48% (inactive),
C=CC1(C)C=C2C(O)CC3C(C)(C(=O)O)CCCC3(C)C2CC1 (stereo not drawn),2.94% (inactive),
OCC1OC(Oc2cc(O)c3c(c2)OC(c2ccc(O)cc2)C(O)C3)C(O)C1O (stereo not drawn),1.64% (inactive),
C=C1CCC2C(C)(C)CC(=O)CC2(C)C1CCC(C)CCOC(C)=O (stereo not drawn),-8.67% (inactive),
C=C1[C@H]2CC[C@]3(O)[C@@](CC[C@@H]4[C@](C)(C(=O)O)CCC[C@]43C)(C2)[C@H]1OC(=O)/C(C)=C\C,0.2% (inactive),
CC(C)C1(O[C@@H]2O[C@H](CO)[C@@H](O)[C@H](O)[C@H]2O)CC=C(CO)CC1 (stereo partly drawn),-1.87% (inactive),
C=C1C(OC(C)=O)C(=O)C2C(C)(C)C(OC(C)=O)CCC2(C)C1CC(OC(C)=O)/C(C)=C/COC(C)=O (stereo not drawn),-2.52% (inactive),
C=C1CC23CC1(O)CCC2C1=CC2OC(=O)C(C)(C2O)C1C3C(=O)O (stereo not drawn),-2.08% (inactive),
C[C@@H]1C(=O)O[C@H]2[C@H]1CC[C@@]1(C)C(=O)C=C[C@](C)(O)[C@H]21,2.36% [at 114 µM] (inactive),

SMILES,"activity change, negative = inhibition",Potency
CC1C(=O)CC2C3C(O)CC(C(=O)O)C12CC3(C)C (stereo not drawn),0.24% [at 114 µM] (inactive),
O=C1N(CC2CCCCN2)CCN1c1ccccc1 (stereo not drawn),3.76% [at 114 µM] (inactive),
CCOC(=O)[C@H]1O[C@@H]1C(=O)N[C@@H](CC(C)C)C(=O)NCCC(C)C,-4.82% [at 114 µM] (inactive),
CC(=O)N1c2ccccc2C2(O)CC3C(=O)NC(CC(C)C)C(=O)N3C12 (stereo not drawn),0.22% (inactive),
C[C@H]1[C@H](C)CC[C@]2(C(=O)O[C@@H]3O[C@H](CO)[C@@H](O)[C@H](O)[C@H]3O)CC[C@]3(C(=O)O)C(=CCC4[C@@]5(C)CC[C@H](O[C@@H]6O[C@H](CO)[C@@H](O)[C@H](O)[C@H]6O)C(C)(C)C5CC[C@]43C)[C@H]12 (stereo partly drawn),2.03% [at 30.2 µM] (inactive),
COC(=O)C1=CO[C@@H](O[C@@H]2O[C@H](CO)[C@@H](O)[C@H](O)[C@H]2O)[C@@H]2[C@@H](C(=O)OC)[C@@H](O)C(O)[C@H]12 (stereo partly drawn),4.84% (inactive),
COc1ccccc1-n1c(SCC(=O)Nc2nc3ccc(C)cc3s2)nc2c(c1=O)SCC2,0.583% (inactive),
CC1(CO)CC[C@]2(C(=O)O[C@@H]3O[C@H](CO)[C@@H](O)[C@H](O)[C@H]3O)CC[C@]3(C)C(=CCC4[C@@]5(C)CC[C@H](O[C@@H]6O[C@H](C(=O)O)[C@@H](O)[C@H](O)[C@H]6O)C(C)(C)C5CC[C@]43C)C2C1 (stereo partly drawn),3.67% [at 30.2 µM] (inactive),
COc1cc(N2CCC(O)CC2)ccc1Nc1cc(Nc2ccccc2S(=O)(=O)C(C)C)c2cc[nH]c2n1,,inactive
C=C1CC/C=C(/CO)C(=O)C[C@@H]2[C@@H]1CC2(C)C,1.08% [at 114 µM] (inactive),
N[C@H]1C[C@H]1c1ccc(-c2cccc(O)c2)cc1,,inactive
COc1c2c(c(C)c3c1C(=O)OC3)OC1(C)CC(O)C3(O)C(C)(C)OC(=O)CCC3(C)C1C2 (stereo not drawn),-0.501% (inactive),
COc1cccc(-c2ccc([C@@H](Oc3cc(-c4ccc(C[C@H](N)C(=O)O)cc4)nc(N)n3)C(F)(F)F)cc2)c1,4.53% [at 114 µM] (inactive),
CC1CCC(=O)CC(O)C(O)CC(=O)O1 (stereo not drawn),-4.93% [at 114 µM] (inactive),
CCc1c(CC(N)=O)c2cc(OCCCP(=O)(O)O)ccc2n1Cc1ccccc1,2.04% [at 114 µM] (inactive),
CC(=O)O[C@@H]1[C@H]2[C@@H](OC(=O)c3ccccc3)[C@@H](C)C[C@]2(O)[C@H](OC(C)=O)[C@@]2(C)[C@@H]3CC(C)(C)C(=O)[C@]3(OC(C)=O)C[C@@]12C,-5.2% [at 30.2 µM] (inactive),
